Test in all cases: DAPPL (digital affinity profiling via proximity ligation, sequencing); 10 mM Tris-HCl pH 7.5, 50 mM NaCl, 1 mM DTT, 4% glycerol, room temperature, 30 min; GST-TFs on glutathione beads, 16-mer random dsDNA library, 0.1% formaldehyde crosslink after washing; high values mean tight binding
The target of one test is T1, FLI1 (Homo sapiens, UniProt Q01543 1-452).
T1 sequence: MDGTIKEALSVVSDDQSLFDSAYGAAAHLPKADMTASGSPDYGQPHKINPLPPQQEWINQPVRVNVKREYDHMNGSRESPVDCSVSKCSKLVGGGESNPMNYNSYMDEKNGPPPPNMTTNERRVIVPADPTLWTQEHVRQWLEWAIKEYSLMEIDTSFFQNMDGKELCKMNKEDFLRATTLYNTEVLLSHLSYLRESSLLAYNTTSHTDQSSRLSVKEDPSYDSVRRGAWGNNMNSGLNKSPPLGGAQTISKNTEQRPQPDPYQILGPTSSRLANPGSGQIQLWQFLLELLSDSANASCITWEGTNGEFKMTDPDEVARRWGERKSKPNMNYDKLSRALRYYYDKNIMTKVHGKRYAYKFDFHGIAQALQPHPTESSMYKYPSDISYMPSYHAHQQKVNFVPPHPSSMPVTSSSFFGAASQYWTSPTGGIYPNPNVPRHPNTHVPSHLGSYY
The settings on record: protein: recombinant; tags: N-terminal GST; dsDNA, one strand shown. The procedure, abridged: (§1)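 The binding signal reported is, for every hexamer, its read frequency for a factor over its read frequency for the tag-only sample. Reads came from pools of yeast-expressed, GST-fused human transcription factors on glutathione beads, barcoded with DNA and mixed with that sample, which were incubated with 200 nmole of a random double-stranded 16-mer DNA library in Tris/NaCl/DTT/glycerol buffer at room temperature for 30 min. After washing, the pools were crosslinked with 0.1% formaldehyde, proximity-ligated with BsaI/T4 ligase for 1 h at 37 °C, PCR-amplified and sequenced on an Illumina NextSeq500.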

A further test deals with T2, ELK1 (Homo sapiens, UniProt P19419 1-428).
T2 sequence: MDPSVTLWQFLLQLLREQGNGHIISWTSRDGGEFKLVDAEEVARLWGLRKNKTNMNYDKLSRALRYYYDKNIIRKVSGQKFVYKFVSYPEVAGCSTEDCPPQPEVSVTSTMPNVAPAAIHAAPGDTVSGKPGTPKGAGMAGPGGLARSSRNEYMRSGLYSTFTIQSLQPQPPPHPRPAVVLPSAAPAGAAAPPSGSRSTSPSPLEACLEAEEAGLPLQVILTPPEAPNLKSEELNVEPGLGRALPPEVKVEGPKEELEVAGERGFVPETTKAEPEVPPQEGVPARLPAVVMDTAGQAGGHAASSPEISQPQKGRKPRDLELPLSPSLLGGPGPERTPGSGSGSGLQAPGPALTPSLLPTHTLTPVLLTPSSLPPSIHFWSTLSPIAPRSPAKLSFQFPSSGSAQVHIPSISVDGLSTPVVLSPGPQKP
The settings on record: protein: recombinant; tags: N-terminal GST; dsDNA, one strand shown. The procedure, abridged: as §1

The next test addresses T3, GABPA (Homo sapiens, UniProt Q06546 1-454).
T3 sequence: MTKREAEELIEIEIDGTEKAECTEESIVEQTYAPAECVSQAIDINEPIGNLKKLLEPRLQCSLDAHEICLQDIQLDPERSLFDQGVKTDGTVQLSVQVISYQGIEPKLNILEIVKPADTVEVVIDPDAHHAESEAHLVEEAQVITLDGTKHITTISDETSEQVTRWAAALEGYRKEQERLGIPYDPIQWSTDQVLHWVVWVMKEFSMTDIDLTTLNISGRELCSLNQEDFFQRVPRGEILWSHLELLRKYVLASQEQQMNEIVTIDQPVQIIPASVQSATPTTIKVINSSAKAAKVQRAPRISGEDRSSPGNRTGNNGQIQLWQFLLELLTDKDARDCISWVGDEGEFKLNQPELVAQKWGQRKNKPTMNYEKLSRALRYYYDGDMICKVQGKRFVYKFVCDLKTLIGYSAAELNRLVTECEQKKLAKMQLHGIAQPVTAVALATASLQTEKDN
The settings on record: protein: recombinant; tags: N-terminal GST; dsDNA, one strand shown. Put shortly: as §1

The target of a further test is T4, ERG (Homo sapiens, UniProt P11308 1-479).
T4 sequence: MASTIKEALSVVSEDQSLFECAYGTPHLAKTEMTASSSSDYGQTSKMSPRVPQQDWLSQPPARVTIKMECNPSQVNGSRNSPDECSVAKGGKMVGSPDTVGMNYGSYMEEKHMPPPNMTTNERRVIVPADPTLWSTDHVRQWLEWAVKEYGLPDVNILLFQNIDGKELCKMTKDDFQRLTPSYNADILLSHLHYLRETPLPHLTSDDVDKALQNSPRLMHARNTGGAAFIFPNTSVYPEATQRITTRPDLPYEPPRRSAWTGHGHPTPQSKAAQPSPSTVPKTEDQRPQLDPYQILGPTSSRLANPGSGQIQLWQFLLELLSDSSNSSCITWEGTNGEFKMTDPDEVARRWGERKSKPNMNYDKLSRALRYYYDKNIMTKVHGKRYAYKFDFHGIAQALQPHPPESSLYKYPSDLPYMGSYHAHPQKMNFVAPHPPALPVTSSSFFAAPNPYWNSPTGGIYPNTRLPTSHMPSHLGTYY
The settings on record: protein: recombinant; tags: N-terminal GST; dsDNA, one strand shown. The procedure, abridged:
as §1

A further test concerns the target ELF1 (Homo sapiens, UniProt P32519 1-619). The settings on record: protein: recombinant; tags: N-terminal GST; dsDNA, one strand shown. Put shortly:
as §1

For another test, the target named is T5, EHF (Homo sapiens, UniProt Q9NZC4 1-300).
T5 sequence: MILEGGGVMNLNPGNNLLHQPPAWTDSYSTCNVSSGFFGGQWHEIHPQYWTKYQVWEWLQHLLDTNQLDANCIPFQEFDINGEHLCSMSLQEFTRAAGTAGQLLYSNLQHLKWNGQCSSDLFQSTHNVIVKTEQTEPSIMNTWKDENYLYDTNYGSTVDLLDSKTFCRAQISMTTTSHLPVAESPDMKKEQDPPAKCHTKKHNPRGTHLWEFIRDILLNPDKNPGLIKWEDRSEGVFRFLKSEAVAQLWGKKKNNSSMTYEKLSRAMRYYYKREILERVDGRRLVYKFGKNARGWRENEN
The settings on record: protein: recombinant; tags: N-terminal GST; dsDNA, one strand shown. Put shortly:
as §1

The target of a further test is SPI1 (Homo sapiens, UniProt P17947 1-270). The settings on record: protein: recombinant; tags: N-terminal GST; dsDNA, one strand shown. The procedure, abridged:
as §1

The next test deals with SPIB (Homo sapiens, UniProt Q01892 1-262). The settings on record: protein: recombinant; tags: N-terminal GST; dsDNA, one strand shown. Put shortly: as §1
The target in the next test is T6, ELK3 (Homo sapiens, UniProt P41970 1-407).
T6 sequence: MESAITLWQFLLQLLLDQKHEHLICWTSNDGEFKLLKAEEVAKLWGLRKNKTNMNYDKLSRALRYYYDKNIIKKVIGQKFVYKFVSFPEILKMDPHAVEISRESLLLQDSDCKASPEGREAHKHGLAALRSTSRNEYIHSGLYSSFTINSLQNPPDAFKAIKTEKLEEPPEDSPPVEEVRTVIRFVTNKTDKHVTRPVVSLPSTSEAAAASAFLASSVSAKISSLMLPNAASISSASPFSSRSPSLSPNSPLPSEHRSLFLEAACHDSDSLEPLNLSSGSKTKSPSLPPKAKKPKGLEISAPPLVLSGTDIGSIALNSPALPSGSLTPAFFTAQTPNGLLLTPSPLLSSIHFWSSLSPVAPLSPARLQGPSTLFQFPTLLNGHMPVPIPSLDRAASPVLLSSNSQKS
The settings on record: protein: recombinant; tags: N-terminal GST; dsDNA, one strand shown. The procedure, abridged: as §1

For a further test, the target named is T7, FEV (Homo sapiens, UniProt Q99581 1-238).
T7 sequence: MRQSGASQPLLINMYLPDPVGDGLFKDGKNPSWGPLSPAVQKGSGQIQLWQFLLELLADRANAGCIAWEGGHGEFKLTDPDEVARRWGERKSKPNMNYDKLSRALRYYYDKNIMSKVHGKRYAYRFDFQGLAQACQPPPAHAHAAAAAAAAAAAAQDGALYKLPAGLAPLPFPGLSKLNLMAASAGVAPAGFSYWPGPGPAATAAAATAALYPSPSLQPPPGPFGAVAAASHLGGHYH
The settings on record: protein: recombinant; tags: N-terminal GST; dsDNA, one strand shown. Put shortly: as §1

Another test deals with ETV5 (Homo sapiens, UniProt P41161 1-510). The settings on record: protein: recombinant; tags: N-terminal GST; dsDNA, one strand shown. The procedure, abridged: as §1
Another test addresses HSF1 (Homo sapiens, UniProt Q00613 1-529). The settings on record: protein: recombinant; tags: N-terminal GST; chain copies: 3; dsDNA, one strand shown. Put shortly:
as §1

A further test concerns the target T8, SPIC (Homo sapiens, UniProt Q8N5J4 1-248).
T8 sequence: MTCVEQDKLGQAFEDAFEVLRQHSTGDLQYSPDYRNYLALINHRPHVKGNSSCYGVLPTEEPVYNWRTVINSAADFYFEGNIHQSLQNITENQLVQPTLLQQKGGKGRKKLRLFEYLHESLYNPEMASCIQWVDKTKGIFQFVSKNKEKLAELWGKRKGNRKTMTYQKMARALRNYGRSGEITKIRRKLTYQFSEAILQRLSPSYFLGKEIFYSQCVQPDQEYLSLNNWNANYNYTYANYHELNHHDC
The settings on record: protein: recombinant; tags: N-terminal GST; dsDNA, one strand shown. Put shortly:
as §1

Another test concerns the target ELF4 (Homo sapiens, UniProt Q99607 1-663). The settings on record: protein: recombinant; tags: N-terminal GST; dsDNA, one strand shown. Put shortly:
as §1

The target in the next test is T9, ELK4 (Homo sapiens, UniProt P28324-2 1-405).
T9 sequence: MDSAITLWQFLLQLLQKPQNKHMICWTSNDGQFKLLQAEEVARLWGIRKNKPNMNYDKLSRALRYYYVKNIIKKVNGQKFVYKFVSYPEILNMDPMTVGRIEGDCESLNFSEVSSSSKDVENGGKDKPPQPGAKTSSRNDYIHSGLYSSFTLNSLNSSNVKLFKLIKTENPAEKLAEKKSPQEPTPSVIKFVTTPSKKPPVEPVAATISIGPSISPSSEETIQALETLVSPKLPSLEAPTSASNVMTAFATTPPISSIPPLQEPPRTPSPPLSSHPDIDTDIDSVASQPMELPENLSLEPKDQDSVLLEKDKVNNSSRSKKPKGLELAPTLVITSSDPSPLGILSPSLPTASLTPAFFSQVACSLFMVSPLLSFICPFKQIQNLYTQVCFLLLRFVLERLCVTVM
The settings on record: protein: recombinant; tags: N-terminal GST; dsDNA, one strand shown. The procedure, abridged:
as §1

The target of the next test is T10, ETV2 (Homo sapiens, UniProt O00321 1-342).
T10 sequence: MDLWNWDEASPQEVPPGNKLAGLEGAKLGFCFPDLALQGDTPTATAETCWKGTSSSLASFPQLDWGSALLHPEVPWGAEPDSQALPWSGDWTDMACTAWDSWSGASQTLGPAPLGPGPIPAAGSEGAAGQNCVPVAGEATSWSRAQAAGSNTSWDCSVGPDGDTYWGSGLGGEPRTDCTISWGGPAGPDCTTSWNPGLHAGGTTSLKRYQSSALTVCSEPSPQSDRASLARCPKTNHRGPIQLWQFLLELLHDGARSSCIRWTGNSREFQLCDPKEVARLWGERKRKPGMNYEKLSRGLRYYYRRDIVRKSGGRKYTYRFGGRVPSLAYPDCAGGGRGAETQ
The settings on record: protein: recombinant; tags: N-terminal GST; dsDNA, one strand shown. The procedure, abridged:
as §1

The next test deals with CRX (Homo sapiens, UniProt O43186 1-299). The settings on record: protein: recombinant; tags: N-terminal GST; dsDNA, one strand shown. Put shortly:
as §1

For the next test, the target named is ETV1 (Homo sapiens, UniProt P50549 1-477). The settings on record: protein: recombinant; tags: N-terminal GST; dsDNA, one strand shown. The procedure, abridged:
as §1

Our source for the binding signal values is publication PMC7862700, “An all-to-all approach to the identification of sequence-specific readers for epigenetic DNA modifications on cytosine”.

Sequence of ELF4 (Q99607 whole entry): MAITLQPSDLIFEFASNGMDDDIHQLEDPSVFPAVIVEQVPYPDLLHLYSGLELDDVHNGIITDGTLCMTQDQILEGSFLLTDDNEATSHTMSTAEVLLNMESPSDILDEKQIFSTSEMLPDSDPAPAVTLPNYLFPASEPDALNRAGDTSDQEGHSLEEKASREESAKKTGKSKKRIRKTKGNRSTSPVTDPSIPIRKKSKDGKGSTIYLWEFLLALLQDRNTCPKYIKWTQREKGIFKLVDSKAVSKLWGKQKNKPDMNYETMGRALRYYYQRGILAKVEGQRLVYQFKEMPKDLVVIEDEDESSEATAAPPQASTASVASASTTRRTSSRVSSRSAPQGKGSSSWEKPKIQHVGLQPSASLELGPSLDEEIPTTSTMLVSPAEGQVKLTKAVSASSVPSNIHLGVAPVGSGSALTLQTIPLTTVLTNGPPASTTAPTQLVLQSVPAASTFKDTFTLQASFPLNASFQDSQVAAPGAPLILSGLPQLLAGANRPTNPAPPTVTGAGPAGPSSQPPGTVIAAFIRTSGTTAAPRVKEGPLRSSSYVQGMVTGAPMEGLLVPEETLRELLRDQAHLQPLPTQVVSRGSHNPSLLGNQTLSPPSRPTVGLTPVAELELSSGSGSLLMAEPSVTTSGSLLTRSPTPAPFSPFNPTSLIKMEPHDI
Sequence of SPIB (Q01892 whole entry): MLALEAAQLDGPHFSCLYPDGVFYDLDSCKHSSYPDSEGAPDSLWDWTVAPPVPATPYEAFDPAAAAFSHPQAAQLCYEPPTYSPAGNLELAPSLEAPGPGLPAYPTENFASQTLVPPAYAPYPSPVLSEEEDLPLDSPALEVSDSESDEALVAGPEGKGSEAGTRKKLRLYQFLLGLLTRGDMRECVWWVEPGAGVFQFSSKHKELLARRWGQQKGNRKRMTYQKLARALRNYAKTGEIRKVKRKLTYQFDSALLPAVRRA
Sequence of ETV1 (P50549 whole entry): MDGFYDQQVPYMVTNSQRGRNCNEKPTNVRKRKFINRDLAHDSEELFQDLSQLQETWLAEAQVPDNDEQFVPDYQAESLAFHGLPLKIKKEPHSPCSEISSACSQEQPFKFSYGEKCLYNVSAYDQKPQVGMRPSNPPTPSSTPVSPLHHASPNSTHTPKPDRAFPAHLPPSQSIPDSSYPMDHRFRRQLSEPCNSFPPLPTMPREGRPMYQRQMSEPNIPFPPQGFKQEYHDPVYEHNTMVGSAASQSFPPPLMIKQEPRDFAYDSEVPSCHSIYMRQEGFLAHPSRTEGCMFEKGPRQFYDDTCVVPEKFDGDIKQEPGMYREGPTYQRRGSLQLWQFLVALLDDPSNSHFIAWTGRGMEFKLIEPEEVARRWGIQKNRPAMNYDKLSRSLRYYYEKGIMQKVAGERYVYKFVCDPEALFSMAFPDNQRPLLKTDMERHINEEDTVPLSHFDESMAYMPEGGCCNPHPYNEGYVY
Sequence of ETV5 (P41161 whole entry): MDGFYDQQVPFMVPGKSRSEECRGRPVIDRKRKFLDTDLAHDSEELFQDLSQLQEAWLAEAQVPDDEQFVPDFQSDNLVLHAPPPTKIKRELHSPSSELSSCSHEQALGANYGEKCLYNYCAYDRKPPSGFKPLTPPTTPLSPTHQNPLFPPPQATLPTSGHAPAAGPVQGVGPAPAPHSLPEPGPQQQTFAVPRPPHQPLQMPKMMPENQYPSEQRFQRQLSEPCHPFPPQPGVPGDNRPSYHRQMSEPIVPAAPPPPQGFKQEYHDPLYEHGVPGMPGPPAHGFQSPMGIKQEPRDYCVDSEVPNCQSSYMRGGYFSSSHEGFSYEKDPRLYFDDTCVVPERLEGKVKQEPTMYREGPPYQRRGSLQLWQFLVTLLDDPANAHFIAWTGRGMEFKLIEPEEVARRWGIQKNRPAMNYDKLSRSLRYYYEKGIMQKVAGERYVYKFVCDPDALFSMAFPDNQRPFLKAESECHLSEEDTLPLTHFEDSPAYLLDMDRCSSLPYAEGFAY
Sequence of ELF1 (P32519 whole entry): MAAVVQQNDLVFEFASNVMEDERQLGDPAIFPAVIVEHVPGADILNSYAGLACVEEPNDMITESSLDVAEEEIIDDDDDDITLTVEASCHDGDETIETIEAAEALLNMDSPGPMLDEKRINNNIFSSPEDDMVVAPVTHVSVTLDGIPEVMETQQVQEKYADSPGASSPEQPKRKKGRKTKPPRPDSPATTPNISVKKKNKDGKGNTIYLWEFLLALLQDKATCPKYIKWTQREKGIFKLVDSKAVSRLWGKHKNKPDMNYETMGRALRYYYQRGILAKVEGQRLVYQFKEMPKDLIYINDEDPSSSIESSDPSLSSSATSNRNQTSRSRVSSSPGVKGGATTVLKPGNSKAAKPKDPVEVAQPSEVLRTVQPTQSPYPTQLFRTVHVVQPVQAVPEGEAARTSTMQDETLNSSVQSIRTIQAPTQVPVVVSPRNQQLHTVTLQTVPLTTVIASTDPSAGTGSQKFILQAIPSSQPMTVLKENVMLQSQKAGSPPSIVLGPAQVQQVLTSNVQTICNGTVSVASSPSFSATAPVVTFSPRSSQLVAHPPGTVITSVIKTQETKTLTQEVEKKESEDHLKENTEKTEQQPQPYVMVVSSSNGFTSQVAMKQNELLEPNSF
Sequence of CRX (O43186 whole entry): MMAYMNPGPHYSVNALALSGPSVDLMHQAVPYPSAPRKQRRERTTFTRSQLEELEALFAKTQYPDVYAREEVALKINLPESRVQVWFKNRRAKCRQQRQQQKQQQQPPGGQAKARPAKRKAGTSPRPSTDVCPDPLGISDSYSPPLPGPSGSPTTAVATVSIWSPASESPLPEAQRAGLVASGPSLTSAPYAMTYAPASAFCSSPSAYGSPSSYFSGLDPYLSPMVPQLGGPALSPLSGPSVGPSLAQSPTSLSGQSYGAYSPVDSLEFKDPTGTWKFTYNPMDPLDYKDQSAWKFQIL
Sequence of HSF1 (Q00613 whole entry): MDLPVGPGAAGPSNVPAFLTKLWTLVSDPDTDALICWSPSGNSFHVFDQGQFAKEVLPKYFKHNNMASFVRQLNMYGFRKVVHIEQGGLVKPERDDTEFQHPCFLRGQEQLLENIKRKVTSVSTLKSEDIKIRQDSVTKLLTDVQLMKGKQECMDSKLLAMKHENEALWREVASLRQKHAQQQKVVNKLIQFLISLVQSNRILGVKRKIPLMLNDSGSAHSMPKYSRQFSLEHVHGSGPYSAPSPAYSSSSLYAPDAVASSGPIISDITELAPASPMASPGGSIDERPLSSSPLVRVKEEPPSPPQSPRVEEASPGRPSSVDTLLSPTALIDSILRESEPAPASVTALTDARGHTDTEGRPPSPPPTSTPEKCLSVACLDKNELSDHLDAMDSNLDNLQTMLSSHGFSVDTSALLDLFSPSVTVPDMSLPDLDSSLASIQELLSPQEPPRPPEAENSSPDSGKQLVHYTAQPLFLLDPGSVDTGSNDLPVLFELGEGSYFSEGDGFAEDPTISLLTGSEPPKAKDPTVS

Turning to ATTCAG, the binding signal with FLI1 is 1.02 fold enrichment (6-mer frequency, TF over GST control); in the test with ELK1, 1.11 fold enrichment (6-mer frequency, TF over GST control); in the test with GABPA, 1.17 fold enrichment (6-mer frequency, TF over GST control); in the test with ERG it was 1.14 fold enrichment (6-mer frequency, TF over GST control); with ELF1, 1.09 fold enrichment (6-mer frequency, TF over GST control); with EHF, 1.1 fold enrichment (6-mer frequency, TF over GST control). The binding signal with SPI1 is 1.16 fold enrichment (6-mer frequency, TF over GST control); with SPIB it was 1.02 fold enrichment (6-mer frequency, TF over GST control); with ELK3, 1.16 fold enrichment (6-mer frequency, TF over GST control); with FEV it was 1.03 fold enrichment (6-mer frequency, TF over GST control); with ETV5, 1.1 fold enrichment (6-mer frequency, TF over GST control); in the test with HSF1 it was 1.17 fold enrichment (6-mer frequency, TF over GST control). Further, the binding signal was 1.17 fold enrichment (6-mer frequency, TF over GST control) in the test with SPIC; 1.13 fold enrichment (6-mer frequency, TF over GST control) in the test with ELF4; 1.08 fold enrichment (6-mer frequency, TF over GST control) with ELK4; 1.02 fold enrichment (6-mer frequency, TF over GST control) with ETV2; 1.07 fold enrichment (6-mer frequency, TF over GST control) in the test with CRX; 1.07 fold enrichment (6-mer frequency, TF over GST control) in the test with ETV1.
